Experimental data reported in PubChem BioAssay (NCATS).
Records with an inconclusive call do not appear. Entries that show only a call come without a potency. Active and inactive are the calls of the source. Calls come from the whole dose curve; as a rule, active = well fitted curve in the direction sought with a large enough effect; inconclusive = small, poorly fitted or top-dose-only effect, or another doubt; inactive = no such curve, though single readings can be large; an effect the other way counts as inactive or inconclusive.

Experiments:
[1] = Cytometric Cell-Based qHTS for Inhibitors of the mTORC1 Signaling Pathway in MEF (Tsc2-/-, p53-/-) Cells (AID 2660);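 note: percent of cells above a phospho-rpS6 to PI ratio cutoff in each well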
Procedure, shortened: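 Percent of cells positive for normalized phospho-S6 staining is reported, with the cutoff set from rapamycin (7.5 nM) versus DMSO wells. Tsc2-/-, p53-/- MEFs received compound for 24 hrs.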

[2] = High Content Imaging Cell-Based qHTS for Inhibitors of the mTORC1 Signaling Pathway in MEF (Tsc2-/-, p53-/-) Cells (AID 2666); settings: at 38.3 µM (top of the series);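 note: percent of cells scored positive for phospho-rpS6 Ser235/236 immunostaining by imaging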
Procedure, shortened: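 Phospho-rpS6 (Ser235/236) immunofluorescence, normalized and scored as % positive cells using rapamycin and DMSO controls, was read in empty-vector Tsc2-/-, p53-/- MEFs after 24 h compound exposure at 37 C; propidium iodide counted cells.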

[3] = High Content Imaging Cell-Based qHTS for Inhibitors of the mTORC1 Signaling Pathway in MEF Cells (AID 2667);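 note: Tsc2-/- p53-/- MEFs stably re-expressing wild-type Tsc2 exposed 24 h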
Procedure, shortened: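 WT MEFs (Tsc2-/-, p53-/- re-expressing Tsc2), in DMEM + 10% FBS, were treated with compound for 24 h at 37 C. Cells were then fixed and stained for phospho-rpS6 Ser235/236 with propidium iodide as cell count. Values are % positive cells, with thresholds set against rapamycin-treated cells.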

[4] = Cytometry Cell-Based qHTS for Inhibitors of the mTORC1 Signaling Pathway in MEF cells (AID 2668);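 note: Tsc2-/- p53-/- mouse embryonic fibroblasts stably re-expressing wild-type Tsc2; percent cells positive for phospho-rpS6 Ser235/236 relative to propidium iodide stain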
Procedure, shortened: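 In MEFs grown in DMEM + 10% FBS, a 24 hrs compound exposure preceded imaging of phospho-rpS6 Ser235/236 by laser-scanning cytometry.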

[5] = target: Ubiquitin carboxyl-terminal hydrolase 2 (Homo sapiens) (UniProt O75604); test: qHTS Validation Assay for Inhibitors of Ubiquitin-specific Protease USP2a Using CHOP2 as the Reporter (AID 463106)
Sequence of Ubiquitin carboxyl-terminal hydrolase 2 (Homo sapiens) (O75604 whole entry, looked up): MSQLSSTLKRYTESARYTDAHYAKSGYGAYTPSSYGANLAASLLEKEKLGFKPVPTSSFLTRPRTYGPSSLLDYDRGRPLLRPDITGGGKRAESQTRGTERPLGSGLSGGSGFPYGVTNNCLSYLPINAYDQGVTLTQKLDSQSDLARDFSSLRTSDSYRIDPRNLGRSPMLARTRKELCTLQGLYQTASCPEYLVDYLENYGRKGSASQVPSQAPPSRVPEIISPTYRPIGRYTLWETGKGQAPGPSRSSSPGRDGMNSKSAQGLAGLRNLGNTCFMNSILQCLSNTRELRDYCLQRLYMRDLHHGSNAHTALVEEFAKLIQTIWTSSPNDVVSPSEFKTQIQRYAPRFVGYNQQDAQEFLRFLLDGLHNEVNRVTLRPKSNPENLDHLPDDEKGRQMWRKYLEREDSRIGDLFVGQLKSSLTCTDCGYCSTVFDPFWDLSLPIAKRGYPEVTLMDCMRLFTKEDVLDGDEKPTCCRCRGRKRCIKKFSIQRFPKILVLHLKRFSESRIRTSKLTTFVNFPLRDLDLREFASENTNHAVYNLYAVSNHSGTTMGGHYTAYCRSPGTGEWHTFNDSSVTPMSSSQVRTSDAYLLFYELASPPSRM
Procedure, shortened: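 USP2 core (10 nM final) was preincubated with compound 30 min at RT in pH 8.0 Tris/CaCl2/beta-ME/CHAPS buffer. Ub-CHOP2 and reporter substrate (25 nM final each) were then added, with fluorescence (Ex 485/Em 531) read after 60 min. Data were normalized to NEM full inhibition and fitted to concentration-response curves.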

[6] = target: DNA polymerase III PolC-type (Bacillus subtilis (strain 168)) (UniProt P13267); test: qHTS Validation Assay for the Inhibitors of DNA Replication in Gram-Positive Bacteria (AID 485295);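 note: reconstituted holoenzyme with PolC plus beta clamp SSB and primase; PicoGreen fluorescence of double-stranded DNA made on primed circular M13 template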
Sequence of DNA polymerase III PolC-type (Bacillus subtilis (strain 168)) (P13267 whole entry, looked up): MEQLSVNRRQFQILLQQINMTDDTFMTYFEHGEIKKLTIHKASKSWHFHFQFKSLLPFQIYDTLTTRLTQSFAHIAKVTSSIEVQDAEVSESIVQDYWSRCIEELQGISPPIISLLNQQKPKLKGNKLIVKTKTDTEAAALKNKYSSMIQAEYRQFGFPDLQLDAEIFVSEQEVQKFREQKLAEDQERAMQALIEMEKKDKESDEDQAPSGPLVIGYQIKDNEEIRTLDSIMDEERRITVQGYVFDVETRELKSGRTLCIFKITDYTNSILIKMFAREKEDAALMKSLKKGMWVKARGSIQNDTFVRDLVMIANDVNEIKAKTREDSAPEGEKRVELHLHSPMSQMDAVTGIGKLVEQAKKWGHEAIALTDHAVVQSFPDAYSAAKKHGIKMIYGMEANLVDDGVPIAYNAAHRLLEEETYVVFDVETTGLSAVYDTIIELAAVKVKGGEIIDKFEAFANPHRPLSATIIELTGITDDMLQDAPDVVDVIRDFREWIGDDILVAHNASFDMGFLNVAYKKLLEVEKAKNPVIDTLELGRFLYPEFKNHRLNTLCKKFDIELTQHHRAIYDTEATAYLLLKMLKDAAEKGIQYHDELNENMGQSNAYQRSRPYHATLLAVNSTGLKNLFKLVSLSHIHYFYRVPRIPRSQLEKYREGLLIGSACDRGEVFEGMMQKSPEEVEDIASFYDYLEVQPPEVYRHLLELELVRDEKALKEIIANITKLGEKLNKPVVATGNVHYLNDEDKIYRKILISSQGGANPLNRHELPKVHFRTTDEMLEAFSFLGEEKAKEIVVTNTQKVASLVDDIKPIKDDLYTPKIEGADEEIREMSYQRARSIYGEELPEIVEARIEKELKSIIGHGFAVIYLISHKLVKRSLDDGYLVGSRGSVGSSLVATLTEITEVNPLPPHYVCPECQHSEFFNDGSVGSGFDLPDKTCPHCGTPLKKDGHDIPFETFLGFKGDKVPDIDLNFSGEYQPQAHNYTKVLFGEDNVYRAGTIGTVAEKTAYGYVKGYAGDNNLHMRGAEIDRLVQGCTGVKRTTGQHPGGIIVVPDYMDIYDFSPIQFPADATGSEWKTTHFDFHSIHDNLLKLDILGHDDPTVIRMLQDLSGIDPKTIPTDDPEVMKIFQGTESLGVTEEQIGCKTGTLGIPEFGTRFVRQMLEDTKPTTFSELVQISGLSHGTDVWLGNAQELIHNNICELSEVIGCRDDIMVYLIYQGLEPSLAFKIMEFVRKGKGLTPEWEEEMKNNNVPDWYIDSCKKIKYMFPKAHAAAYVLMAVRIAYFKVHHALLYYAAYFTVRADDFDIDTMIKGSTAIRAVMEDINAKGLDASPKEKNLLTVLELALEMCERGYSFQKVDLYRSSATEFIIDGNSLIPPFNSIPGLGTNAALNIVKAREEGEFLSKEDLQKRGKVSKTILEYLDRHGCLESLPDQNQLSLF
Procedure, shortened: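 Inhibition of DNA synthesis by the reconstituted PolC holoenzyme, monitored through PicoGreen staining of dsDNA formed from ssM13Gori, dNTPs and NTPs, with compound preincubation and room-temperature reaction.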

[7] = target: ATP-dependent DNA helicase Q1 (Homo sapiens) (UniProt P46063); test: qHTS Validation Assay for Inhibitors of RecQ-Like Dna Helicase 1 (RECQ1) (AID 2353)
Sequence of ATP-dependent DNA helicase Q1 (Homo sapiens) (P46063 whole entry, looked up): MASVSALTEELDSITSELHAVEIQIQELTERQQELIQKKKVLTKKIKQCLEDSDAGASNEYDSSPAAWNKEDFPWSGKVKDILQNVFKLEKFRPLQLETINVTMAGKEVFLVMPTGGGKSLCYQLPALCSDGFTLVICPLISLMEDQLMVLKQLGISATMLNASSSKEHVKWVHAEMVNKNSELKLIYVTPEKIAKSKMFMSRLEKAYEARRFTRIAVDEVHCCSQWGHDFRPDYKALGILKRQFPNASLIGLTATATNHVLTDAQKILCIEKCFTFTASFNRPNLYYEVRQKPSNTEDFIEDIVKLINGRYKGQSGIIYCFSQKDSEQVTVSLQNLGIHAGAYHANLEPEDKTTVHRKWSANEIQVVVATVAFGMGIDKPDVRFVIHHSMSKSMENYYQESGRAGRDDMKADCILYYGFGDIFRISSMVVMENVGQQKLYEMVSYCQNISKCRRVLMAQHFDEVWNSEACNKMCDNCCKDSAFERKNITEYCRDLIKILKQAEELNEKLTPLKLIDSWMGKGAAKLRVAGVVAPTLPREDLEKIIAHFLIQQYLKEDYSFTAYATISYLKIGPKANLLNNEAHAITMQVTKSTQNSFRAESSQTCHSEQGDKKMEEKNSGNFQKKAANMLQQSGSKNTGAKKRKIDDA
Procedure, shortened: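 50 nM RECQ1T1 preincubated 15 min with compound in Tris pH 8.0 buffer with MgCl2, DTT, Tween-20 and 2.5 ug/ml poly(dI-dC); started with 200 nM TAMRA/BHQ-2 forked duplex and 2 mM ATP. Unwinding read as fluorescence (525/598 nm), two reads 2 h apart.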

[8] = target: RecQ-like DNA helicase BLM (Homo sapiens) (UniProt P54132); test: qHTS Validation Assay for Inhibitors of Bloom's syndrome helicase (BLM) (AID 2364)
Sequence of RecQ-like DNA helicase BLM (Homo sapiens) (P54132 whole entry, looked up): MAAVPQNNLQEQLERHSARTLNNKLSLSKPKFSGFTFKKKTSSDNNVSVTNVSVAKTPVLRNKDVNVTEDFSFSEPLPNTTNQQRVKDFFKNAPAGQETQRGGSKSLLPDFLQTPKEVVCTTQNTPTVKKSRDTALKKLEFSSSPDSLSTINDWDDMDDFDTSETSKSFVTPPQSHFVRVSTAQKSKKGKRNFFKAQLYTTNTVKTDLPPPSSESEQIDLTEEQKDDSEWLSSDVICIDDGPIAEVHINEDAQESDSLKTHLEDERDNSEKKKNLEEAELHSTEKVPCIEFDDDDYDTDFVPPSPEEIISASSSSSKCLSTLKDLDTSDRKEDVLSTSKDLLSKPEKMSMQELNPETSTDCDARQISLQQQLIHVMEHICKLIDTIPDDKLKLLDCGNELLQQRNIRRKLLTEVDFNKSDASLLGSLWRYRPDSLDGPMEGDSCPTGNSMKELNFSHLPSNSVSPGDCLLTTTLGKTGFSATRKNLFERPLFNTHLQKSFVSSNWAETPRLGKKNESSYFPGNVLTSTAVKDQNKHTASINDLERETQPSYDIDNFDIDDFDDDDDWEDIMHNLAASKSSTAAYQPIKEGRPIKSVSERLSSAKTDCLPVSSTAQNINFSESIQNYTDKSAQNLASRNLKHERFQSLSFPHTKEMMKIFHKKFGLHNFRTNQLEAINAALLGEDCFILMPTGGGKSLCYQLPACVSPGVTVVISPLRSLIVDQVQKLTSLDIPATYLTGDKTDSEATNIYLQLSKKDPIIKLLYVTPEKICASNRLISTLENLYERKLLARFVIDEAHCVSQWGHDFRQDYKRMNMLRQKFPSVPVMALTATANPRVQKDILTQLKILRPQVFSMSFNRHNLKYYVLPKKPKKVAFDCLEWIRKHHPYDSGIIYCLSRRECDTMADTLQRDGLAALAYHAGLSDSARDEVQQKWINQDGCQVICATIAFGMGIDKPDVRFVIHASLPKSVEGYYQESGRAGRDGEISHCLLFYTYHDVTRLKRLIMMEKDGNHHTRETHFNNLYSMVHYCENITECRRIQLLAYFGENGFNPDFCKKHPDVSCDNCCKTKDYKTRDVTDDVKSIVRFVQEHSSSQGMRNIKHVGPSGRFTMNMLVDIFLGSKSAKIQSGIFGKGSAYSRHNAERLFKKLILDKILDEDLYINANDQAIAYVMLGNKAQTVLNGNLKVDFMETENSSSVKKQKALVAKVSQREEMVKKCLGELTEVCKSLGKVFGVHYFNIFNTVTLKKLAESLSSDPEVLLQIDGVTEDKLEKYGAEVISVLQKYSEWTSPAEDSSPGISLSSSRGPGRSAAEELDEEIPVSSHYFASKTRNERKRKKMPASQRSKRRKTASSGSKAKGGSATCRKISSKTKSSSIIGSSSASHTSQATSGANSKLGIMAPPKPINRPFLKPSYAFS
Procedure, shortened: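 50 nM BLM preincubated 15 min at room temperature with compound in pH 8.0 Tris buffer containing 2.5 ug/ml poly(dI-dC); started with 200 nM TAMRA/BHQ-2 forked duplex and 2 mM ATP (final). Unwinding read as TAMRA fluorescence increase, two reads 2 h apart.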

[9] = Validation screen for small molecules that induce DNA re-replication in MCF 10A normal breast cells (AID 463097); note: nearly all actives have a fitted effect of over 60% in size; note: potency is the fitted concentration of half-maximal effect
Procedure, shortened: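 Following 48 hr compound incubation (37 C, 5% CO2), MCF 10A cells receive Hoechst for 40 min at 37 C. Nuclei are then scanned (excitation 405 nm, emission 500-530 nm) for total fluorescence intensity.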

[10] = target: Ferritin light chain (Equus caballus) (UniProt P02791); test: qHTS Validation Assay for Identification of Novel General Anesthetics (AID 2323)
Sequence of Ferritin light chain (Equus caballus) (P02791 2-175 limits assumed): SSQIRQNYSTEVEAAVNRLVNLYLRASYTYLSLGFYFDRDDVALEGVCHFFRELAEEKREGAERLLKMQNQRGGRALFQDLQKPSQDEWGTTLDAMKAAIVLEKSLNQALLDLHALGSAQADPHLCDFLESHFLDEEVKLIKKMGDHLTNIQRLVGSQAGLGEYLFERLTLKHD
From the text: Source: NIH Chemical Genomics Center [NCGC]
Assay Submitter: Roderic Eckenhoff, University of Pennsylvania
Screening Center PI: Christopher P. Austin, NIH
Probe Development: NIH Chemical Genomics Center [NCGC]
Anesthetic development has remained a largely empirical process. There are growing concerns about the cognitive effects of known general anesthetics and acceleration of the onset of neurodegenerative disease. The compounds' toxicity and multiple specific binding targets in the mammalian brain [4] has made them less attractive as drug leads. In this assay, a GABAergic mimetic model system, apoferritin and a profluorescent 1-aminoanthracene ligand (1-AMA), was used to construct a competitive binding assay for identification of novel general anesthetics. The assay was validated for 1-AMA using other known anesthetics, such as isoflurane (CID:3763) and propofol (CID: 4943), [6].
[1] S.L. Bianchi, T. Tran, C. Liu, S. Lin, Y. Li, J.M. Keller, R.G. Eckenhoff, and M.F. Eckenhoff, Brain and behavior changes in 12-month-old Tg2576 and nontransgenic mice exposed to anesthetics. Neurobiol Aging 29 (2008) 1002-10.
[2] Z. Xie, Y. Dong, U. Maeda, R.D. Moir, W. Xia, D.J. Culley, G. Crosby, and R.E. Tanzi, The inhalation anesthetic isoflurane induces a vicious cycle of apoptosis and amyloid beta-protein accumulation. J Neurosci 27 (2007) 1247-54.
[3] P. Honegger, and J.M. Matthieu, Selective toxicity of the general anesthetic propofol for GABAergic neurons in rat brain cell cultures. J Neurosci Res 45 (1996) 631-6.
[4] M.F. Eckenhoff, K. Chan, and R.G. Eckenhoff, Multiple specific binding targets for inhaled anesthetics in the mammalian brain. J Pharmacol Exp Ther 300 (2002) 172-9.
[5] C.A. Butts, J. Xi, G. Brannigan, A.A. Saad, S.P. Venkatachalan, R.A. Pearce, M.L. Klein, R.G. Eckenhoff, and I.J. Dmochowski, Identification of a fluorescent general anesthetic, 1-aminoanthracene. Proc Natl Acad Sci U S A 106 (2009) 6501-6.
[6] W.A. Lea, J. Xi, A. Jadhav, L. Lu, C.P. Austin, A. Simeonov, and R.G. Eckenhoff, A high-throughput approach for identification of novel general anesthetics. PLoS One 4 (2009) e7150.
Three uL of reagents (free 1-AMA (50% saturated solution of 1-aminoanthracene
in PBS) in columns 3, 4 as negative control and 1-AMA/apoferritin mixture (10 uM horse-spleen apoferritin in 50% saturated 1-aminoanthracene in PBS) in columns 1, 2, 5-48) was dispensed into 1536-well Greiner black assay plates. Compounds (23 nL) were transferred via Kalypsys pintool equipped with 1,536-pin array (10 nL slotted pins, V&P Scientific, San Diego, CA). Titration of the positive control, propofol, were delivered via pin transfer from separate control plates to the 2nd column of each assay plate. The starting concentration of the control, dissolved in DMSO, was at 160 mM, followed by two-fold dilution points in duplicate, for a total of 16 concentrations. The plates were incubated for 10 min at room temperature, and then read on an EnVision HTS multilabel reader (Perkin-Elmer, Waltham, MA) (end point read, 3 min/plate) using Fura2 BFP excitation filter (380 nm, bandwidth 10 nm) and fluorescein emission filter (535 nm, bandwidth 25 nm) set. A LANCE/DELFIA dichroic mirror with a cutoff wavelength at 400 nm was used to maximize signal accuracy and strength. Vehicle-only plates, with DMSO being pin-transferred to the entire column 5-48 compound area, were inserted uniformly at the beginning and the end of each library in order to monitor for and record any shifts in the background. Activity was computed as the normalized fluorescence response relative to free 1-AMA and 1-AMA/apoferritin complex values. Concentration-effect relationships were derived by using curve fitting algorithms developed in-house (http://ncgc.nih.gov/pub/openhts/). A four parameter Hill equation was fitted to the concentration-response data by minimizing the residual error between the modeled and observed responses.

| Compound | outcome [1] | outcome [2] | outcome [3] | outcome [4] | outcome [5] | outcome [6] | outcome [7] | outcome [8] | Potency [9] | outcome [10] |
| --- | --- | --- | --- | --- | --- | --- | --- | --- | --- | --- |
| COC(=O)C1=CO[C@@H](O)[C@@H]2C(CO)=CC[C@H]12 | inactive | inactive | inactive | inactive | inactive | inactive |  |  |  |  |
| O=C1NC(c2cccc([N+](=O)[O-])c2)=CCN1c1ccccc1O | inactive | inactive | inactive | inactive | inactive | inactive | inactive | inactive | inactive |  |
| C[N+](C)(C)CCO | inactive | inactive | inactive | inactive | inactive | inactive | inactive |  | inactive | inactive |
| O=[N+]([O-])c1ccc(-c2nc(-c3ccc(F)cc3)c(-c3ccncc3)[nH]2)cc1 | inactive | inactive |  |  | inactive | inactive |  |  | 12.6 µM (active) | inactive |
| O=C1NC(=O)/C(=C/c2ccc3c(c2)OC(F)(F)O3)S1 | inactive | inactive | inactive | inactive | inactive | inactive |  |  |  |  |
| N[C@@H](Cn1ccc(=O)c(O)c1)C(=O)O | inactive | inactive | inactive | inactive | inactive | inactive |  |  |  |  |
| NC(N)=NCCCCN=C(N)N | inactive | inactive | inactive | inactive | inactive | inactive | inactive | inactive | inactive | inactive |
| Cn1cnc2c(NCc3ccccc3)nc(NCCO)nc21 | inactive | inactive | inactive | inactive | inactive | inactive | inactive | inactive | inactive | inactive |
| Cc1nn(-c2ccccc2)c(C)c1/C=N/N1CCN(Cc2ccccc2)CC1 | inactive | inactive | inactive | inactive | inactive | inactive |  |  |  |  |
| Brc1ccc([C@H]2CN3CCSC3=N2)cc1 | inactive | inactive | inactive | inactive | inactive | inactive | inactive |  | 7.08 µM (active) |  |
| CC(C)N(CCC(=O)c1ccc2ccccc2c1)Cc1ccccc1 |  | inactive |  |  | inactive | inactive | inactive |  | 3.55 µM (active) |  |
| C[C@]12CCC(=O)C=C1CC[C@@H]1[C@@H]2[C@@H](O)C[C@@]2(C)[C@H]1CC[C@]2(O)C(=O)COC(=O)CCC(=O)O |  |  |  |  |  |  | inactive | inactive | inactive | inactive |
| Clc1ccc2c(c1)N=C(N1CCNCC1)c1ccccc1N2 | inactive | inactive |  |  | inactive | inactive |  |  |  |  |
| CN(C)c1cc2c(Nc3ccc4c(cnn4Cc4ccccc4)c3)ncnc2cn1 | inactive | inactive | inactive |  | inactive | inactive | inactive |  | 3.16 µM (active) | inactive |
| CCN(CC)CCNC(=O)c1ccc(NS(C)(=O)=O)cc1 | inactive | inactive | inactive | inactive | inactive | inactive |  |  |  |  |
| COc1ccccc1N1CCN(CCN2C(=O)CC3(CCCC3)CC2=O)CC1 | inactive | inactive | inactive | inactive | inactive | inactive | inactive | inactive | inactive | inactive |
| Nc1ncnc2n[nH]c(Nc3ccc(F)cc3)c12 | inactive | inactive | inactive |  | inactive | inactive |  |  |  |  |
| COc1cccc2c1[C@@H]1CN(CCCCn3c(=O)[nH]c4c(sc5ncc(-c6ccccc6)nc54)c3=O)C[C@@H]1CO2 |  |  |  |  | inactive |  | inactive | inactive |  |  |
